Only some compounds are listed: those with a hit (about 7.4% of all), similar ones and a draw of the others.
NPC1 prom act – NPC1 promoter activation; Huh7 NPC1 promoter luciferase reporter, 24 h; Potency, µM (highest dose often 9.22 µM), inactives show top-dose activation, hits mostly activators; actives 2.4% (n = 320,000); AID 485313; further: % of control where 0% means no effect; nearly all actives have a fitted effect of over 60% in size
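Cells: Huh7 expressing luciferase under the NPC1 promoter, 1500/well. Seeded 2 h, compound added, incubated 24 h at 37 °C. Luciferase reagent, 10 min ambient, then luminescence.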
ELG1 genotox – genotoxicity induction in ELG1-luciferase HEK293T cells; HEK293T ELG1-luciferase reporter, luminescence, 16 h; actives 1.3% (n = 330,000); Potency, µM (titrated, usually from 46 µM), for inactives: top-dose activity change, positive = activation, hits mostly activators; further: % of control where 0% means no effect; nearly all actives have a fitted effect of over 60% in size
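Step 1: seed 2,000 HEK293T ELG1-luciferase cells per well. Step 2: add compound or DMSO, incubate 16 hr at 37 °C. Step 3: ONE-Glo, 30 min at room temperature, read luminescence.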
SMN2 splice up – enhancers of SMN2 splice variant expression; Potency, µM (highest dose often 46.1 µM), for the others: top-dose activity change, positive = activation, usual class: activators; AID 1458; HEK293 SMN2-luciferase splicing reporter, luminescence, 30-36 h; actives 2.8% (n = 210,000); further: % of control where 0% means no effect; nearly all actives have a fitted effect of over 55% in size
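HEK293 cells carry an SMN2 […]–luciferase reporter in which exon 7 inclusion puts luciferase in frame. Cells were plated 10-12 h before compound addition, then incubated 30-36 h at 37C. ONE-Glo luminescence was read; sodium butyrate at 4.5 mM final served as control.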
p53 reactivator – restores transcriptional activity of mutant p53; Potency, µM (top dose mostly 92.2 µM), for inactives: top-dose activity change, positive = activation, hits mostly activators; actives 0.063% (n = 320,000); H1299 p53-A138V BP100-luciferase reporter, luminescence, 24 h; AID 504706; further: % of control where 0% means no effect; nearly all actives have a fitted effect of over 45% in size
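p53-null H1299 cells stably carrying temperature-sensitive p53-A138V and a BP100-luciferase reporter were pinned with compounds (4-point, 1:5 series) and held 24 hrs at 37 deg C. Luminescence was read 10 min after detection reagent.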
Rab9 prom act – activators of Rab9 promoter; Potency, µM (top dose mostly 9.22 µM), without a hit: at the highest dose activation, negative = inhibition, hits mostly activators; actives 2.8% (n = 320,000); Huh7 Rab9 promoter-luciferase reporter, luminescence, 24 h; further: % of control where 0% means no effect; nearly all actives have a fitted effect of over 60% in size
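Cells were plated at 1500 per well in reduced-serum medium with 10% FBS and left 2 h. Compound in DMSO was then added for 24 h at 37 °C. Reporter signal was read by luminescence after 10 min with luciferase detection reagent.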
FLuc modulator – counter-screen for miR-21 project: firefly luciferase inhibitors or activators | P08659 | purified FLuc, Km substrates, luminescence inhibition | Potency, µM (titrated, usually from 57.5 µM), inactives show at the highest dose activity change, negative = inhibition, usual class: inhibitors | actives 6.9% (n = 360,000);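 further: plate controls were vehicle for no effect and reference inhibitor for full effect; nearly all actives have a fitted effect of over 55% in size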
Target sequence (P08659 whole entry, looked up): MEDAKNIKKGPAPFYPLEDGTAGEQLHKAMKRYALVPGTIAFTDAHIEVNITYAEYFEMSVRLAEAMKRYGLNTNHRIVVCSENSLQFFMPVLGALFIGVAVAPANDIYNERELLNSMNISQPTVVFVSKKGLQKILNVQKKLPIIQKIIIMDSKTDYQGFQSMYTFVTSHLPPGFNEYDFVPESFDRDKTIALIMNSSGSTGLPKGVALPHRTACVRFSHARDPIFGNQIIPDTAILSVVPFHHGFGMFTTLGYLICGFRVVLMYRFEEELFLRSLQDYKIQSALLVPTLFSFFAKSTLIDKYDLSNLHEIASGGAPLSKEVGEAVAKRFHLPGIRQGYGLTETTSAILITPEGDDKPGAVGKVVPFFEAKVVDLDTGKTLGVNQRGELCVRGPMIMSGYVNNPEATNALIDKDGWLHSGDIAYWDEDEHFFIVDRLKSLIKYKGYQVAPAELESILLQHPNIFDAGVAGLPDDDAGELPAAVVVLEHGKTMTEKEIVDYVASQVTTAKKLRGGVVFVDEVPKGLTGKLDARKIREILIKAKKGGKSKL
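Biochemical qHTS of compounds, final roughly 60 µM downward over six points, against 10 nM purified firefly luciferase using Km concentrations of substrates (10 uM D-luciferin, 10 uM ATP) in Tris acetate pH 7.5 buffer; luminescence output.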
* marks the source's active call; other numbers are inactive results; ? = inconclusive; . = no result shown. The call rests on the fitted dose curve; in most records, active means well fitted curve in the direction sought with a large enough effect; inconclusive means small, poorly fitted or top-dose-only effect, or another doubt; inactive means no such curve, though single readings can be large; an effect the other way counts as inactive or inconclusive. Potency means the concentration at half of the fitted maximal effect.

SMILES	NPC1 prom act	ELG1 genotox	SMN2 splice up	p53 reactivator	Rab9 prom act	FLuc modulator
O=C(/C(=N/N=C/c1ccc(O)c(O)c1O)c1ccccc1)c1ccccc1	0.6%	-2.5%	3.16µM*	29.0%	-2.3%	-6.7%
CCC(C)c1ccc(OCc2ccc(C(=O)OC)o2)cc1 (stereo not given)	0.631µM*	?	.	-2.7%	0.501µM*	?
CS(=O)(=O)Nc1ccccc1C(=O)Nc1ccc2c(c1)OCCO2	-0.2%	?	18.2%	8.0%	2.4%	12µM*
Cc1nc2cccnc2n1C1CCN(S(=O)(=O)N(C)C)CC1	.	.	.	.	.	2.2%
CCOCC(=O)Nc1c(C(=O)Nc2ccc3c(c2)OCCO3)oc2ccccc12	1.41µM*	?	2.82µM*	10.6%	0.708µM*	-15.4%
O=C(Nc1cccnc1)Nc1ccc2c(c1)OCO2	?	16.5%	?	?	?	12µM*
CC1CCCN(C(=S)Nc2ccc(Nc3ccccc3)cc2)C1 (stereo not given)	28.1%	6.6%	.	17.0%	3.55µM*	?
CCc1ccc(-c2nc3cc(NC(=O)c4cc5ccccc5cc4OC)ccc3o2)cc1	.	.	-2.2%	.	.	-15.5%
O=C(O)CNc1nc(-c2ccccc2)nc2c1oc1ccccc12	-4.5%	0.1%	.	0.3%	-7.5%	?
O=C(CCn1c(=O)c2cccn2c2cccnc21)Nc1ccccc1C(F)(F)F	.	.	.	.	.	-1.3%
O=C1/C(=C/c2ccc(C(=O)O)cc2)CCC/C1=C\c1ccc(C(=O)O)cc1	-0.9%	1.7%	18.0%	3.4%	-0.4%	3.4%
CC(C)(C)c1ccc(OCc2ccc(C(=O)N3CCOCC3)o2)cc1	?	13.0%	.	-2.9%	?	15.1µM*
COc1ccc(-c2nc(CNC(=O)NC3CCCCC3)c(C)o2)cc1	.	.	.	.	.	-6.0%
CCOc1ccc(C(=O)Nc2c(C(N)=O)oc3ccccc23)cc1	14.3%	1.1%	-1.6%	-3.7%	17.3%	10.7µM*
NNC(=O)CN1CCCc2ccccc21	-2.2%	?	23.4%	7.5%	3.0%	12µM*
Cc1ccc(-c2noc(C3CCCN(C(=O)c4ccccc4Br)C3)n2)o1 (stereo not given)	?	18.9%	.	18.4%	?	?
CCNC(=O)c1ccc2c(c1)S(=O)(=O)c1ccccc1C2=O	-0.3%	6.8%	-0.8%	1.8%	-5.8%	-2.3%
C=CCn1c2ccccc2c(=O)c2cc(C#CC3(O)CCCCC3)ccc21	1.26µM*	?	.	.	0.708µM*	0.757µM*
Cc1cc(NC(=O)c2ccco2)ccc1NC(=O)c1ccco1	17.8%	?	.	25.8%	16.2%	?
CCOC(=O)c1ccc(NC(=O)C(=O)NCc2ccccn2)cc1	3.9%	2.6%	-3.3%	4.7%	-2.0%	-12.2%
CC(=O)c1ccc(OCc2cc(C(=O)N3CCCCC3c3cccnc3)no2)cc1 (stereo not given)	?	?	.	27.1%	?	26.9µM*
O=C(/C=C/c1ccc(Br)cc1)c1ccc(NC2=NCCCS2)cc1	1.2%	-14.4%	.	-20.0%	-3.8%	?
COc1ccc(C(=O)NCc2nnc(SCC(=O)Nc3ccccc3OC)n2C)cc1	-4.1%	1.7%	6.4%	-1.2%	-5.8%	15.1µM*
NC(=O)COc1ccc(C(=O)/C=C2/C(=O)Nc3ccccc32)cc1	2.9%	15.0%	.	-11.5%	-4.9%	10.7µM*
COCC(C)n1c(C)cc(C(=O)CSc2ccc(NC(C)=O)cc2)c1C (stereo not given)	?	7.94µM*	-40.1%	13.4%	?	-18.9%
CC(C)(C)C1CCC(OC(=O)c2cncc(Br)c2)CC1 (stereo not given)	?	?	-38.2%	8.6%	1.78µM*	7.57µM*
N/C(=N\OC(=O)CCCOc1ccc(Cl)cc1Cl)c1ccccn1	-8.1%	2.2%	-2.9%	10.6%	0.1%	-18.5%
COc1ccc(Cn2c(CCC(=O)Nc3cccc(OC)c3)nc3cccnc32)cc1	.	.	-8.4%	.	.	-3.2%
Cc1[nH]c2ccccc2c1C1=NNC(=Nc2ccc(F)cc2)SC1	-0.3%	-13.1%	-38.3%	?	-3.1%	-4.6%

Screening results (PubChem)
